Drawing on PubChem BioAssay (NCI), this text covers growth inhibition for six compounds.

Each structure is given as a SMILES string. Where “and” joins values, the source holds several entries; their conditions need not be identical. Equal values may be shown once. About 79,000 compounds went through this panel and 15% of them were active in at least one assay; those are over-represented in the sample as a whole. Some structures have more than one record in an assay (separate samples or runs), and their calls can disagree. Calls of active or inactive are those of the source. Cut-off read from the data, not from the text of the source: active = growth inhibition above about 70%; inactive = the rest.

The nature of experiment [1]: NCI Yeast Anticancer Drug Screen. Data for the rad50 strain (AID 155).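 Note: 0% = growth of vehicle-only cultures of the same strain.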 To be noted: S. cerevisiae rad50 strain growth inhibition, stronger effect = higher value. In outline:
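Cells are treated with compound, grown, and their growth is then scored against vehicle-only cultures of the same repair-deficient yeast strain.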

Experiment [2] can be described thus: NCI Yeast Anticancer Drug Screen. Data for the mec2-1 strain (AID 157). As to conditions: S. cerevisiae mec2-1 strain, stronger effect = higher value. In outline:
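Cells of the genetically defined mec2-1 yeast strain are incubated with test compound. Inhibition of growth is calculated against vehicle-treated controls.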

The nature of experiment [3]: NCI Yeast Anticancer Drug Screen. Data for the sgs1 mgt1 strain (AID 161).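 Note: 0% = growth of cultures given vehicle only.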 As to conditions: S. cerevisiae sgs1 mgt1 strain, stronger effect = higher value. In outline:
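Read-out: growth inhibition vs vehicle controls. Cells: mutant yeast strain deficient in DNA damage repair.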

A short description of experiment [4]: NCI Yeast Anticancer Drug Screen. Data for the cln2 rad14 strain (AID 165).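 Note: 0% = growth equal to vehicle treated cultures.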 As to conditions: S. cerevisiae cln2 rad14 strain, stronger effect = higher value. The essentials: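 The screen exposed genetically defined yeast (cln2 rad14) to test compounds and scored growth inhibition relative to vehicle-treated controls.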
The nature of experiment [5]: NCI Yeast Anticancer Drug Screen. Data for the bub3 strain (AID 167). To be noted: S. cerevisiae bub3 mutant strain, stronger effect = higher value. The essentials: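 Part of a panel of yeast mutants defective in DNA damage repair or cell cycle regulation. Each strain is grown with compound, and inhibition is calculated relative to solvent-treated cultures.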
Experiment [6] in a line: NCI Yeast Anticancer Drug Screen. Data for the wt2 strain (AID 169).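 Note: 0% = growth of vehicle-treated yeast cultures.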 To be noted: S. cerevisiae wt2 strain growth inhibition, stronger effect = higher value. In outline: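 Steps: yeast strain treated with compound; growth recorded; inhibition calculated relative to cultures given vehicle alone.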
A short description of experiment [7]: NCI Yeast Anticancer Drug Screen. Data for the mlh1 rad18 strain (AID 175). To be noted: S. cerevisiae mlh1 rad18 strain growth inhibition, stronger effect = higher value. In outline:
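Compound-treated yeast growth, normalised to vehicle controls. Strain bears defined DNA repair mutations.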

[8] abbreviates: at 5.0 µM (retest, dose inferred, filed as 0.5).
Where [9] appears, read: at 50.0 µM (retest, dose inferred, filed as 5.0).

Turning to `O=C1NC(=S)NC(=O)C1=C/C=C/c1ccccc1`, the growth inhibition is 33% (inactive) in experiment [1] (setting [8]); 40% (inactive) in experiment [1] (setting [9]); 73% (active) in experiment [1] (at 50.0 µM); 40% (inactive) in experiment [2] (setting [8]); 32% (inactive) in experiment [2] (setting [9]); 46.6% (inactive) in experiment [2] (at 50.0 µM). For the same compound, the growth inhibition was 4% (inactive) in experiment [3] (setting [8]); 89% (active) in experiment [3] (setting [9]); 79.7% (active) in experiment [3] (at 50.0 µM); 44% (inactive) in experiment [4] (setting [8]); 89% (active) in experiment [4] (setting [9]); 31.8% (inactive) in experiment [4] (at 50.0 µM). Also, the growth inhibition is 26% (inactive) in experiment [5] (setting [8]); 84% (active) in experiment [5] (setting [9]); 73.7% (active) in experiment [5] (at 50.0 µM); -15% (inactive) in experiment [6] (at 1.2 µM); -3% (inactive) in experiment [6] (at 3.7 µM); 2% (inactive) in experiment [6] (at 11.0 µM). Besides, the growth inhibition in experiment [6] (at 33.0 µM) is 46% (inactive); in experiment [6] (at 100.0 µM) it was 98% (active); in experiment [7] (setting [8]) it was 29% (inactive); in experiment [7] (setting [9]) it was 33% (inactive); in experiment [7] (at 50.0 µM), 69.7% (inactive).
For `CCCCCCCCCCCC1CCCC(C)N1` (stereo not drawn), the growth inhibition is 8% (inactive) and 28% (inactive) in experiment [1] (setting [8]); 98% (active) and 92% (active) in experiment [1] (setting [9]); 91.1% (active) and 91.6% (active) in experiment [1] (at 50.0 µM); 19% (inactive) and 26% (inactive) in experiment [2] (setting [8]); 98% (active) and 88% (active) in experiment [2] (setting [9]); 93.3% (active) in experiment [2] (at 50.0 µM). Moreover, the growth inhibition in experiment [3] (setting [8]) is 17% (inactive) and 32% (inactive); in experiment [3] (setting [9]), 98% (active) and 90% (active); in experiment [3] (at 50.0 µM), 93.3% (active) and 92.5% (active); in experiment [4] (setting [8]), 10% (inactive) and 49% (inactive); in experiment [4] (setting [9]), 94% (active) and 95% (active); in experiment [4] (at 50.0 µM) it was 90.5% (active) and 91% (active). Besides, the growth inhibition in experiment [5] (setting [8]) is 24% (inactive) and 32% (inactive); in experiment [5] (setting [9]), 97% (active) and 85% (active); in experiment [5] (at 50.0 µM), 91.8% (active) and 91.5% (active).
On to `CC(=O)[O-].O=C([CH-]C(=O)c1ccccc1)c1ccccc1.O=C([CH-]C(=O)c1ccccc1)c1ccccc1.[Sm+3]`, for which the growth inhibition in experiment [1] (at 1.2 µM) was 9% (inactive); in experiment [1] (at 3.7 µM), -5% (inactive); in experiment [1] (setting [8]), 55% (inactive); in experiment [1] (at 11.0 µM), 79% (active); in experiment [1] (at 33.0 µM), 96% (active); in experiment [1] (setting [9]), 55% (inactive). In addition, the growth inhibition is 90.8% (active) in experiment [1] (at 50.0 µM); 98% (active) in experiment [1] (at 100.0 µM); -2% (inactive) in experiment [2] (at 1.2 µM); 5% (inactive) in experiment [2] (at 3.7 µM); 42% (inactive) in experiment [2] (setting [8]); 47% (inactive) in experiment [2] (at 11.0 µM). For the same compound, the growth inhibition in experiment [2] (at 33.0 µM) was 97% (active); in experiment [2] (setting [9]), 42% (inactive); in experiment [2] (at 50.0 µM) it was 93% (active); in experiment [2] (at 100.0 µM), 98% (active); in experiment [3] (setting [8]) it was 50% (inactive); in experiment [3] (setting [9]), 50% (inactive). Also, the growth inhibition in experiment [3] (at 50.0 µM) was 92.8% (active); in experiment [5] (at 1.2 µM), 16% (inactive); in experiment [5] (at 3.7 µM), 19% (inactive); in experiment [5] (setting [8]) it was 52% (inactive); in experiment [5] (at 11.0 µM) it was 84% (active); in experiment [5] (at 33.0 µM), 97% (active). Further, the growth inhibition in experiment [5] (setting [9]) was 52% (inactive); in experiment [5] (at 50.0 µM), 90.8% (active); in experiment [5] (at 100.0 µM), 98% (active); in experiment [7] (setting [8]), 44% (inactive); in experiment [7] (setting [9]), 44% (inactive); in experiment [7] (at 50.0 µM) it was 90.2% (active).
`Cc1ccc(P(c2ccc(C)cc2)c2ccc(C)cc2)cc1`: the growth inhibition in experiment [1] (at 1.2 µM) is 16% (inactive); in experiment [1] (at 3.7 µM), 26% (inactive); in experiment [1] (setting [8]), 57% (inactive); in experiment [1] (at 11.0 µM), 25% (inactive); in experiment [1] (at 33.0 µM), 33% (inactive); in experiment [1] (setting [9]), 96% (active). Moreover, the growth inhibition in experiment [1] (at 50.0 µM) is 37.7% (inactive); in experiment [1] (at 100.0 µM) it was 36% (inactive); in experiment [2] (at 1.2 µM), -3% (inactive); in experiment [2] (at 3.7 µM) it was -2% (inactive); in experiment [2] (setting [8]), 58% (inactive); in experiment [2] (at 11.0 µM) it was 2% (inactive). In addition, the growth inhibition was 24% (inactive) in experiment [2] (at 33.0 µM); 98% (active) in experiment [2] (setting [9]); 9.9% (inactive) in experiment [2] (at 50.0 µM); 32% (inactive) in experiment [2] (at 100.0 µM); 7% (inactive) in experiment [3] (setting [8]); 43% (inactive) in experiment [3] (setting [9]). Further, the growth inhibition in experiment [3] (at 50.0 µM) is 39.2% (inactive); in experiment [4] (setting [8]), 69% (inactive); in experiment [4] (setting [9]) it was 44% (inactive); in experiment [4] (at 50.0 µM), 35.9% (inactive); in experiment [5] (at 1.2 µM), 20% (inactive); in experiment [5] (at 3.7 µM), 43% (inactive). Besides, the growth inhibition in experiment [5] (setting [8]) is 43% (inactive); in experiment [5] (at 11.0 µM), 57% (inactive); in experiment [5] (at 33.0 µM) it was 78% (active); in experiment [5] (setting [9]), 88% (active); in experiment [5] (at 50.0 µM), 75.8% (active); in experiment [5] (at 100.0 µM) it was 75% (active). The growth inhibition in experiment [7] (setting [8]) was 49% (inactive); in experiment [7] (setting [9]) it was 97% (active); in experiment [7] (at 50.0 µM), 26.4% (inactive).
As to `CC(=O)[O][Hg][c]1c(C)c(C)c(C)c(C)c1C`, the growth inhibition in experiment [1] (setting [8]) was 98% (active); in experiment [1] (setting [9]) it was 97% (active); in experiment [1] (at 50.0 µM), 87.5% (active); in experiment [2] (setting [8]), 98% (active); in experiment [2] (setting [9]), 97% (active); in experiment [2] (at 50.0 µM), 90.1% (active). In addition, the growth inhibition in experiment [3] (setting [8]) was 99% (active); in experiment [3] (setting [9]), 98% (active); in experiment [3] (at 50.0 µM), 90.7% (active); in experiment [4] (setting [8]), 98% (active); in experiment [4] (setting [9]) it was 98% (active); in experiment [4] (at 50.0 µM) it was 89.8% (active). Moreover, the growth inhibition in experiment [5] (setting [8]) was 98% (active); in experiment [5] (setting [9]), 97% (active); in experiment [5] (at 50.0 µM), 88.5% (active); in experiment [7] (setting [8]), 98% (active); in experiment [7] (setting [9]), 96% (active).
As for `CC1=C2C(=O)[C@H]3[C@@H](CC=C4C[C@@H](O)CC[C@@]43C)[C@@H]2CC[C@]12O[C@@H]1C[C@H](C)CN[C@H]1[C@H]2C`, the growth inhibition is 8% (inactive) and 2% (inactive) in experiment [1] (setting [8]); 85% (active) and 81% (active) in experiment [1] (setting [9]); 90.5% (active) and 85.8% (active) in experiment [1] (at 50.0 µM); 18% (inactive) and 3% (inactive) in experiment [2] (setting [8]); 96% (active) and 83% (active) in experiment [2] (setting [9]); 96.7% (active) and 90.8% (active) in experiment [2] (at 50.0 µM). Also, the growth inhibition in experiment [3] (setting [8]) was 11% (inactive) and 5% (inactive); in experiment [3] (setting [9]), 84% (active) and 91% (active); in experiment [3] (at 50.0 µM) it was 97% (active) and 87% (active); in experiment [4] (setting [8]), -27% (inactive) and -9% (inactive); in experiment [4] (setting [9]), 87% (active) and 60% (inactive); in experiment [4] (at 50.0 µM), 84.2% (active) and 81% (active). The growth inhibition in experiment [5] (setting [8]) was 22% (inactive) and 17% (inactive); in experiment [5] (setting [9]), 91% (active) and 90% (active); in experiment [5] (at 50.0 µM), 97.5% (active) and 88.5% (active).
